Values joined by “and” are separate entries in the source; they are usually repeats but may differ in a detail not shown here. Equal values may be shown once. The panel holds about 83,000 compounds, 20% with a hit somewhere; the sample as a whole holds those more often.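 A percent growth of 40 corresponds to 60% growth inhibition; 0 means no net growth; -100 means all cells died. Active threshold: below 10.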 Some structures have more than one record in an assay (separate samples or runs), and their calls can disagree. Active and inactive are the calls of the source.
How the values were obtained:
Test in all cases: NCI-60 one-dose screen, 48 h (100 = growth as untreated, 0 = no growth, -100 = all killed)
Settings in all cases: 10 µM unless noted
T-47D breast = system: T-47D breast
BT-549 breast = system: BT-549 breast
MDA-MB-435 melanoma = system: MDA-MB-435 melanoma
SW-620 colon = system: SW-620 colon
MCF7 breast = system: MCF7 breast
HCT-116 colon = system: HCT-116 colon
HCC-2998 colon = system: HCC-2998 colon
KM12 colon = system: KM12 colon

Measured: growth

OC1CCC(Oc2cccc3cnc(Nc4ccc5nc[nH]c5c4)nc23)CC1 (configuration not stated)
-19.5% (active) and 18.4% (inactive): BT-549 breast
inactive: MDA-MB-435 melanoma 12.3% and 58.4%
5.53% (active) and 17.9% (inactive): MCF7 breast
active: HCT-116 colon -6.99% and 2.03%
-7.14% (active) and 43.9% (inactive): T-47D breast
8.35% (active) and 61.4% (inactive): HCC-2998 colon
1.29% (active) and 15.7% (inactive): KM12 colon
5.88% (active) and 32.4% (inactive): SW-620 colon

C[N+](C)(C)CN1C(=O)c2ccccc2C1=O
inactive: T-47D breast 96.5% | BT-549 breast 98.6% | MDA-MB-435 melanoma 97.6% | SW-620 colon 107% | MCF7 breast 92.7% | HCT-116 colon 104% | HCC-2998 colon 108% | KM12 colon 111%

CCOC(=O)C(CNc1ccccc1)C(=O)OCC
inactive: T-47D breast 105% | BT-549 breast 104% | MDA-MB-435 melanoma 108% | SW-620 colon 104% | MCF7 breast 99.5% | HCT-116 colon 104% | HCC-2998 colon 102% | KM12 colon 106%

O=C1C2=C(C(=O)c3ccccc31)C(O)(S(=O)(=O)O)C(O)(S(=O)(=O)O)C1N=CC=CC21 (configuration not stated)
39% (inactive) and -21.9% (active): T-47D breast
inactive: BT-549 breast 39.6% and 24.6% | MDA-MB-435 melanoma 44.1% and 39% | SW-620 colon 32.5% and 21.5% | MCF7 breast 29.1% and 24.9% | HCC-2998 colon 44.6% and 28.3% | KM12 colon 41.6% and 32.6%
23.1% (inactive) and 8.66% (active): HCT-116 colon

NCCSC(C[N+](=O)[O-])c1ccccc1Cl (configuration not stated)
inactive: T-47D breast 87.5% | BT-549 breast 81.1%
active: MDA-MB-435 melanoma -24.7% | SW-620 colon -51.3% | MCF7 breast -19.1% | HCT-116 colon -83.9% | HCC-2998 colon -77.8% | KM12 colon -55.6%

O=C(Nc1ccc([N+](=O)[O-])cc1Cl)c1cc(Cl)ccc1O
active: T-47D breast -7.5% and 3.54% | BT-549 breast -35.7% and -74.7% | MDA-MB-435 melanoma -20% and -17.3% | SW-620 colon 0.797% and 1.64% | MCF7 breast 3.12% | HCT-116 colon -45.4% and -78.2% | HCC-2998 colon -23.1% and -28.9% | KM12 colon -58.1% and -25.8%

COc1ccc(CCN(C)CCCC(C#N)(c2ccc(OC)c(OC)c2)C(C)C)cc1OC (configuration not stated)
inactive: T-47D breast 98.2% and 106% | BT-549 breast 94.4% and 93.3% and 94.6% | MDA-MB-435 melanoma 102% and 93.3% and 97.9% | SW-620 colon 92.8% and 100% and 92.6% | MCF7 breast 89% and 106% and 95.3% | HCT-116 colon 75% and 78.9% and 93.4% | HCC-2998 colon 99.7% and 111% and 97.5% | KM12 colon 114% and 115% and 95.6%

Oc1nc(NCCc2ccccc2)sc1/C=C1\C=Nc2ncccc21
inactive: MDA-MB-435 melanoma 18.5% and 21% | HCC-2998 colon 66.2% and 53.9%
active: T-47D breast -1.34% and 2.6% | BT-549 breast 5.29% and -7.9% | SW-620 colon 7.8% and 9.88% | MCF7 breast 2% and 4% | HCT-116 colon 5.84% and 9.69%
9.25% (active) and 13.1% (inactive): KM12 colon

CC(C(=O)O)n1cc(C#N)c(=O)[nH]c1=O (configuration not stated)
inactive: T-47D breast 108% and 101% | BT-549 breast 99.4% | MDA-MB-435 melanoma 94.8% and 106% | SW-620 colon 101% and 106% | MCF7 breast 101% and 93% | HCT-116 colon 105% | HCC-2998 colon 101% and 104% | KM12 colon 101% and 107%

From PubChem BioAssay (NCI)
